The source of these data is PubChem BioAssay (NCATS).

The test system of one experiment is MCC-13. Briefly: qHTS assay to identify novel small-molecules to repurpose for Merkel cell carcinoma treatment (AID 1296009). Also: nearly all actives have a fitted effect of over 60% in size. Also: potency is read from the fitted curve at half-maximal effect. The settings on record: MCC and control cell lines, CellTiter-Glo viability, 72 h; series mostly up to 46 µM. Summed up:
(§1)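 Cell viability, measured as CellTiter-Glo luminescence, was normalized between DMSO and no-cell wells. The cells had been exposed to 8- or 11-point compound dilutions for 72 hr at 37 degree celsius.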
(In general: Quantitative high-throughput screening tests each substance at several concentrations.)

The subject of another experiment is WaGa. The experiment is described as above. The settings on record: MCC and control cell lines, CellTiter-Glo viability, 72 h; series mostly up to 46 µM. Summed up:
as §1

A further experiment concerns C33A. Briefly: Primary qHTS to identify gynecologic anti-cancer compounds using libraries of approved drugs and bioactive compounds (AID 1345084). Also: nearly all actives have a fitted effect of over 55% in size. The settings on record: Gynecologic cancer cell panel viability, ATPlite luminescence, 48 h; series mostly up to 57.5 µM. An outline of the steps:
(§2)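 Cells, 1,000 per well, plated 16 h, then exposed 48 h at 37 C to compounds. Viability by ATPlite luminescence after 15 min at room temperature.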

A further experiment has as its system CASKI. Described as above. The settings on record: Gynecologic cancer cell panel viability, ATPlite luminescence, 48 h; series mostly up to 57.5 µM. Summed up: as §2
(In general: ATP-based viability assays read luminescence as a measure of living cells.)

The next experiment relates to Es-2. The experiment is described as above. The settings on record: Gynecologic cancer cell panel viability, ATPlite luminescence, 48 h; series mostly up to 57.5 µM. Summed up:
as §2

The next experiment has as its system HeLa. The experiment is described as above. The settings on record: Gynecologic cancer cell panel viability, ATPlite luminescence, 48 h; series mostly up to 57.5 µM. Summed up: as §2
Another experiment relates to Hek293T. The experiment is described as above. The settings on record: Gynecologic cancer cell panel viability, ATPlite luminescence, 48 h, control line for the selectivity index; series mostly up to 57.5 µM. An outline of the steps:
as §2

For a further experiment, the system named is JEG-3. Described as above. The settings on record: Gynecologic cancer cell panel viability, ATPlite luminescence, 48 h; series mostly up to 57.5 µM. An outline of the steps: as §2
For a further experiment, the system named is OV90. The experiment is described as above. The settings on record: Gynecologic cancer cell panel viability, ATPlite luminescence, 48 h; series mostly up to 57.5 µM. An outline of the steps:
as §2

In a further experiment the test system is PA-1. The description is as above. The settings on record: Gynecologic cancer cell panel viability, ATPlite luminescence, 48 h; series mostly up to 57.5 µM. An outline of the steps:
as §2

The next experiment has as its system Tov-21-G. The experiment is described as above. The settings on record: Gynecologic cancer cell panel viability, ATPlite luminescence, 48 h; series mostly up to 57.5 µM. Summed up: as §2
A further experiment deals with Tov112D. The experiment is described as above. The settings on record: Gynecologic cancer cell panel viability, ATPlite luminescence, 48 h; series mostly up to 57.5 µM. An outline of the steps:
as §2

Another experiment concerns MCC-26. The experiment in a line: qHTS assay to identify novel small-molecules to repurpose for Merkel cell carcinoma treatment (AID 1296009). Also: nearly all actives have a fitted effect of over 60% in size. Also: potency is read from the fitted curve at half-maximal effect. The settings on record: MCC and control cell lines, CellTiter-Glo viability, 72 h; series mostly up to 46 µM. An outline of the steps:
as §1

The test system of the next experiment is MKL-1. The experiment is described as above. The settings on record: MCC and control cell lines, CellTiter-Glo viability, 72 h; series mostly up to 46 µM. Summed up:
as §1

Another experiment deals with MKL-2. The description is as above. The settings on record: MCC and control cell lines, CellTiter-Glo viability, 72 h; series mostly up to 46 µM. Summed up:
as §1

A further experiment concerns UISO. The experiment is described as above. The settings on record: MCC and control cell lines, CellTiter-Glo viability, 72 h; series mostly up to 46 µM. Summed up:
as §1

The test system of the next experiment is SKOV3. The experiment in a line: Primary qHTS to identify gynecologic anti-cancer compounds using libraries of approved drugs and bioactive compounds (AID 1345084). Also: nearly all actives have a fitted effect of over 55% in size. The settings on record: Gynecologic cancer cell panel viability, ATPlite luminescence, 48 h; series mostly up to 57.5 µM. An outline of the steps: as §2
The subject of a further experiment is NIH3T3. The experiment in a line: qHTS assay to identify novel small-molecules to repurpose for Merkel cell carcinoma treatment (AID 1296009). Also: nearly all actives have a fitted effect of over 60% in size. Also: potency is read from the fitted curve at half-maximal effect. The settings on record: MCC and control cell lines, CellTiter-Glo viability, 72 h; at 44.8 µM (top of the series) unless noted. An outline of the steps:
as §1

Experiment [1] in a line: qHTS assay to identify inhibitors of the type 1 interferon - major histocompatibility complex class I in skeletal muscle: Counter screen cell viability and HiBit confirmation (AID 1347412). Also: nearly all actives have a fitted effect of over 60% in size. The settings on record: iHSKM muscle cells + IFN-b, HiBiT or CellTiter-Glo, 24 h; Potency: HiBiT; Viability, at 45.9 µM (top of the series). Summed up: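 After 24 h with human IFN-beta (4 ng/ml) and compound titrations (top 46 uM final, 1:3, 12 points), HLA-B HiBit myoblasts were lysed for either Nano-Glo HiBiT luminescence or CellTiter Glo viability on paired plates.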

Results filed as inconclusive are left out. Values without a mark were called inactive. Calls of active or inactive are those of the source. Calls follow the shape of the dose curve; as a rule, active = well fitted curve in the direction sought with a large enough effect; inconclusive = small, poorly fitted or top-dose-only effect, or another doubt; inactive = no such curve, though single readings can be large; an effect the other way counts as inactive or inconclusive.

Take `CC(C)n1cnc2c(NCCc3ccc(O)cc3)nc(-c3csc4ccccc34)nc21`: the Potency entry in the experiment with MCC-13, with WaGa, in the experiment with C33A, in the experiment on CASKI, with Es-2 and in the experiment with HeLa was “inactive” in each case. In addition, the Potency result in the experiment with Hek293T, with JEG-3, in the experiment with OV90, in the experiment on PA-1, in the experiment with Tov-21-G and in the experiment with Tov112D was “inactive” each time.

With `C[N+](C)([O-])CCNc1ccc(NCC[N+](C)(C)[O-])c2c1C(=O)c1c(O)ccc(O)c1C2=O`, the Potency result in the experiment on MCC-26 is “inactive”.

On to `CC(C)[C@H](CO)Nc1nc(Nc2cccc(Cl)c2)c2ncn(C(C)C)c2n1`, for which, in the experiment on MCC-26, the Potency entry was “inactive”.

In the case of `C[C@H]1[C@@H](OC(=O)CCC(=O)O)O[C@@H]2O[C@@]3(C)CC[C@@H]4[C@H](C)CC[C@@H]1[C@@]24OO3`, the Potency result with MCC-26, with CASKI, in the experiment with OV90 and with SKOV3 was “inactive” in each case. Moreover, the Potency in the experiment with MKL-1 is 10.5 µM (active); in the experiment with MKL-2, 5.26 µM (active); in the experiment on UISO, 4.18 µM (active); with WaGa it was 6.62 µM (active).

`C=CC(=O)N1CCc2ccc(-n3c(=O)ccc4cnc5ccc(-c6cnn(C)c6)cc5c43)cc21`: the Potency was 1.87 µM (active) with MKL-1, 1.87 µM (active) in the experiment on MKL-2 and 6.62 µM (active) in the experiment on UISO.

As for `C#CCC(Cc1cnc2nc(N)nc(N)c2n1)c1ccc(C(=O)N[C@@H](CCC(=O)O)C(=O)O)cc1` (stereo partly specified), the Potency result with MCC-26 and with MKL-2 was “inactive” in each case. The Potency in the experiment with WaGa is 0.526 µM (active).

Consider `C[C@H](NCc1ccc(OCc2cccc(F)c2)cc1)C(N)=O`, for which the Potency in the experiment on MCC-26 is 20.9 µM (active); with MKL-1, 10.5 µM (active); in the experiment with UISO, 16.6 µM (active); in the experiment on WaGa it was 18.7 µM (active).

For the compound `C=CC[C@@H]1C=C(C)C[C@H](C)C[C@H](OC)[C@H]2O[C@@](O)(C(=O)C(=O)N3CCCC[C@H]3C(=O)O[C@H](C(C)=C[C@@H]3CC[C@H](O)[C@H](OC)C3)[C@@H](C)[C@@H](O)CC1=O)[C@@H](C)C[C@@H]2OC`, the Potency entry with MCC-26 was “inactive”. In the experiment on NIH3T3, the outcome was inactive.

`CN(CC(=O)N(Cc1ccc(C2CCCCC2)cc1)c1ccc(C(=O)O)c(O)c1)S(=O)(=O)c1c(F)c(F)c(F)c(F)c1F`: the Potency entry with MCC-26 and in the experiment with UISO was “inactive” in each case. In addition, the Potency with MKL-1 is 8.33 µM (active); in the experiment with WaGa it was 6.62 µM (active). Moreover, the outcome in the experiment on NIH3T3 was inactive.

With `Cc1cc(C(=O)NOCCO)c(Nc2ccc(I)cc2F)n(C)c1=O`, the Potency entry with MCC-26, in the experiment on MKL-1, in the experiment with MKL-2, in the experiment on UISO and in the experiment on WaGa was “inactive” in each case.

As for `CC(C)Oc1ccc(C(=O)N[C@H](CNC(=O)CN(C)C)Cc2ccc(-c3cn4cccc([C@H](C)O)c4n3)cc2)cc1Cl`, the Potency entry in the experiment on MKL-1 and in the experiment with MKL-2 was “inactive” each time.

For `CCc1cnn2c(NCc3ccc[n+]([O-])c3)cc(N3CCCC[C@@H]3CCO)nc12`, the Potency was 0.0833 µM (active) with MCC-26, 0.0418 µM (active) in the experiment with MKL-2 and 0.0935 µM (active) in the experiment with UISO.

As to `CC(C)(N)c1ccc(-c2nc3ccccc3nc2-c2ccccc2)cc1`, the Potency entry in the experiment with MCC-13, with C33A, in the experiment with HeLa, with Hek293T, in the experiment on JEG-3 and with Tov-21-G was “inactive” in each case. The Potency entry (in the experiment with Tov112D; in [1]) was “inactive” throughout. Moreover, the Potency in the experiment on WaGa was 18.7 µM (active).

For `COc1cc(N2CCC(C(N)=O)CC2)ccc1Nc1nc(N)c(Cl)c(Nc2ccccc2S(=O)(=O)C(C)C)n1`, the Potency result in the experiment on MCC-13 was “inactive”. Besides, the Potency with UISO was 5.9 µM (active); in the experiment with WaGa, 16.6 µM (active).

In the case of `N#CC(=C(N)Sc1ccc(N)cc1)c1ccccc1C(F)(F)F`, the Potency entry in the experiment with MCC-26, in the experiment with MKL-1, with MKL-2, in the experiment on UISO and in the experiment with WaGa was “inactive” in each case.

On to `CC[C@@]1([C@@H]2O[C@@H]([C@H]3O[C@@](O)(CO)[C@H](C)C[C@H]3C)C[C@H]2C)CC[C@H]([C@]2(C)CC[C@]3(C[C@H](O)[C@@H](C)[C@@H]([C@@H](C)[C@@H](OC)[C@H](C)C(=O)O)O3)O2)O1`, for which the Potency result in the experiment on MCC-26 is “inactive”. Also, the Potency with MKL-1 was 0.512 µM (active); in the experiment with MKL-2, 0.204 µM (active); in the experiment with UISO, 0.512 µM (active); in the experiment with WaGa, 0.457 µM (active).
